# Data from the supplement of paper PMC9844399.
# Counter-ions that a name gives are not always drawn. A number with no mark means an inactive call.
# Test system: HeLa
# Assay: MALAT1 nuclear FISH intensity, robust Z-score vs DMSO; higher = more nuclear MALAT1 lncRNA, active = -3 or less
# Settings: 10 µM; 6 h
# 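Further: High-content confocal imaging of branched-DNA amplified FISH in 384-well plates, Hoechst-defined nuclei, score is well value minus plate DMSO median over DMSO robust SD, four wells per compound.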
row,SMILES,MALAT1 nuclear FISH intensity
1,NC[C@H]1O[C@H](O[C@H]2[C@H](O)[C@@H](O[C@H]3O[C@H](CO)[C@@H](O)[C@H](N)[C@H]3O)[C@H](N)C[C@@H]2N)[C@H](O)[C@@H](O)[C@@H]1O [Kanamycin Sulfate],-0.497
2,CC(C)NCC(O)COc1ccc(CCOCC2CC2)cc1 (stereo not given),0.661
3,CNC(=C[N+](=O)[O-])NCCSCc1csc(CN(C)C)n1 [Nizatidine],-0.87
4,CCC[C@@H]1C[C@@H](C(=O)N[C@@H]([C@H]2O[C@H](SC)[C@H](O)[C@@H](O)[C@H]2O)[C@H](C)Cl)N(C)C1,0.492
5,CN(Cc1cnc2nc(N)nc(N)c2n1)c1ccc(C(=O)N[C@@H](CCC(=O)O)C(=O)O)cc1 [Methotrexate],-0.0693
6,N[C@@H]1[C@H]2CN(c3nc4c(cc3F)c(=O)c(C(=O)O)cn4-c3ccc(F)cc3F)C[C@@H]12 [Trovafloxacin mesylate],-0.772
7,COc1cc2c3cc1Oc1c(OC)c(OC)cc4c1[C@@H](Cc1ccc(OC(=O)c5ccc([N+](=O)[O-])cc5)c(c1)Oc1ccc(cc1)C[C@@H]3N(C)CC2)N(C)CC4 [E6 berbamine],-1.22
8,CC(=O)c1ccc(S(=O)(=O)NC(=O)NC2CCCCC2)cc1 [Acetohexamide],-0.957
9,OCCOCCN1CCN(C2=Nc3ccccc3Sc3ccccc32)CC1 [Quetiapine Fumarate],-0.38
10,CN1CCN(C2=Nc3ccccc3Oc3ccc(Cl)cc32)CC1 [Loxapine Succinate],-0.111
